Test results published in PubChem BioAssay (NCATS).
Activity calls are given as the source filed them. How the calls were made is not given here.

Experiment: Immunotoxin (HA22) sensitization/mitigation study. Vehicle arm (PBS) (AID 1159510)
Details: cancer cells viability with PBS vehicle (HA22 study); series mostly up to 46.1 µM; viability (% of control): at the top concentration
Potency means the concentration at half of the fitted maximal effect.

Row | SMILES | viability (% of control) | Potency
1 | CC(C)C[C@H](NC(=O)[C@@H](O)[C@H](N)Cc1ccccc1)C(=O)O | 108% (inactive) | 
2 | COc1cccc(OC)c1-c1cc(C(=O)NC2(C(=O)O)C3CC4CC(C3)CC2C4)nn1-c1ccnc2cc(Cl)ccc12 (stereo not drawn) |  | 29.6 µM (active)
3 | COc1ccc(CCN(C)CCCOc2ccc(S(=O)(=O)c3[nH]c4ccccc4c3C(C)C)cc2)cc1OC |  | 26.4 µM (active)
4 | CN(C)C1CCN(C(=O)c2ccc(NC(=O)Nc3nc(N4CCOCC4)nc(N4CCOCC4)n3)cc2)CC1 |  | 0.166 µM (active)
5 | O=C(O)c1ccc(-c2c[nH]c3ccc(-c4ccccc4)cc23)cc1C1CCCC1 | 85.7% (inactive) | 
6 | CCN(CCCO)CCCOc1ccc2c(Nc3cc(CC(=O)Nc4cccc(F)c4)[nH]n3)ncnc2c1 |  | 18.7 µM (active)
7 | COc1ccc(CC2SC(=O)NC2=O)cc1C(=O)NCc1ccc(C(F)(F)F)cc1 (stereo not drawn) | 79.6% (inactive) | 
8 | CCC[C@H](NC(=O)C(C#N)=Cc1cccc(Br)n1)c1ccccc1 |  | 1.05 µM (active)
9 | Nc1nccc(Oc2ccc(NC(=O)c3c[nH]cc(-c4ccc(F)cc4)c3=O)cc2F)c1Cl |  | 23.5 µM (active)
10 | CS(=O)(=O)c1cccc(CNc2nc(Nc3ccc4c(c3)CCC(=O)N4)ncc2C(F)(F)F)c1 |  | 4.69 µM (active)
11 | C/C(=C\C(=O)Nc1ccccc1C(=O)O)c1ccc2ccccc2c1 |  | 16.6 µM (active)
12 | N#Cc1ccc(COC[C@H]2O[C@@H](n3c(NCc4ccc(Cl)c(Cl)c4)nc4c(N)ncnc43)[C@@H](O)[C@@H]2O)cc1 |  | 23.5 µM (active)
13 | CCN(CC)CCCCNc1nc2cc(Cl)c(Cl)cc2nc1-c1ccc(-c2cccs2)s1 |  | 18.7 µM (active)
